The other results are listed elsewhere or left out. Active and inactive are the calls of the source.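 Rule for the calls: active = reconfirmed compounds whose average cytotoxicity reaches 50% or more; inactive = the rest.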

Among the data in PubChem BioAssay are cytotoxicity values, retold here.

A short description of the experiment: PPC-1 cell viability loss – ATP content luminescence, cytotoxicity control for TRAIL apoptosis potentiator project, confirmation (AID 1447).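 Note: 0% = DMSO-treated cells and 100% = wells holding medium but no cells.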 The settings on record: PPC-1 viability, ATPlite luminescence, overnight; at 5 µM; hits give high values. A general note: Cellular ATP, detected with luciferase, serves as a proxy for viable cell number.
Regarding `O=C(Nc1ccn(Cc2ccccc2)n1)c1cccc(F)c1`, the cytotoxicity was 39.6% (inactive).

Consider `CCCC(=O)Nc1nnc(CC(=O)OCC)s1`, for which the cytotoxicity is -5.4% (inactive). The value for `CS(=O)(=O)N(CC(=O)N1CCOCC1)c1ccc2c3c(cccc13)CC2` was -7.5% (inactive). `Clc1cccc(-c2nc3nc4ccccc4nc3n2Cc2ccco2)c1`: the cytotoxicity is -6% (inactive).

For `C=CCn1c(C)cc(C2=NNC(=NCC)SC2)c1C`, the cytotoxicity is 88% (active).

In the case of `CCOC(=O)c1c(C)[nH]c2c1-c1ccccc1C(=O)C2=O`, the cytotoxicity is 96.4% (active). The value for `O=C(CSc1nnc(-c2ccc([N+](=O)[O-])cc2)o1)Nc1ccccn1` was 57% (active); that for `CCOc1cc(N2CCOCC2)c(OCC)cc1NC(=O)c1cc(C)nc2ccccc12` was -9.1% (inactive). For `Cn1c(=O)n(C)c2cc(S(=O)(=O)N3CCCc4ccccc43)ccc21` the value was 14.1% (inactive); for `CNC(=O)COC(=O)c1cc(-c2ccc(OC)cc2)nc2ccccc12`, 36.3% (inactive).

With `N/C(=N\OC(=O)c1ccc([N+](=O)[O-])cc1)c1ccccn1`, the cytotoxicity was 11.3% (inactive).

As for `COc1ccc(-c2cc(C(=O)NCc3ccco3)no2)cc1OC`, the cytotoxicity is 17.4% (inactive). Take `COc1cccc(/C=C/C(=O)Nc2ccc3c(c2)OCCO3)c1`: the cytotoxicity was 48.7% (inactive).

Regarding `OCCNc1nc2ccccc2n1-c1ncnc2sc3c(c12)CCC3`, the cytotoxicity was -17.2% (inactive). Consider `O=C(CN1C(=O)c2ccccc2S1(=O)=O)N1CCc2ccccc21`, for which the cytotoxicity is 46.8% (inactive). The value for `O=C(O)c1ccc(N/N=C/c2cn(-c3ccccc3)nc2-c2cccs2)cc1` was 85.2% (active); that for `COc1cc(NS(=O)(=O)c2ccc(NC(C)=O)cc2)cc(OC)c1` was -8.5% (inactive).
